High-throughput results: PubChem BioAssay, National Center for Advancing Translational Sciences (NCATS)
TGFb inhibitor – blocks TGF-b signaling; 1.2% of 410,000 active; HepG2 CAGA-GFP TGF-b/SMAD3 reporter, GFP fluorescence, 18 h; TGF-beta stimulated, 500 pg/mL final; AID 588855; Potency, µM (doses to about 46.1 µM), usual class: inhibitors; also: nearly all actives have a fitted effect of over 65% in size
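HEPG2 CAGA-GFP cells (1000/well, DMEM with 1% FBS) were pre-incubated 2 h at 37 degrees C, given compound by pin tool, then stimulated with TGF-beta at 500 pg/mL final for 18 h before per-cell GFP fluorescence imaging.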
IL-1B inflam inh – inhibitors of inflammasome signaling (IL-1 beta secretion); THP-1 LPS/ATP IL-1B secretion, AlphaLISA, 16 h; hits give low values; activity change, % at 57.5 µM; 4.7% of 360,000 active; AID 743279; in the data active = activity change below about -50%; inconclusive = mostly about -30% to -49%
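THP-1 cells pretreated 1 hr with compounds (up to 57.5 uM final), then stimulated with LPS (250 ng/mL final) plus ATP (1.25 mM final); secreted IL-1B measured by AlphaLISA after 16 hr, decreased signal indicating inhibition.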
TDP1 cell CPT – DT40-hTDP1 cell growth loss with CPT; chicken DT40 Tdp1-/-;hTDP1 cells + 20 nM CPT, ATP luminescence, 48 h; Potency, µM (highest dose often 46.2 µM), actives largely listed as inhibitors; 12% of 420,000 active; AID 686979; also: nearly all actives have a fitted effect of over 55% in size
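Cell growth measured by CellTiter-Glo luminescence after a minimum 48 h, 37 C compound exposure with 20 nM CPT in Tdp1-knockout DT40 cells stably expressing hTDP1, seeded 400/well; qHTS titration format.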
S-ASM inh – human S-ASM enzyme inhibition. P17405. placental ASM, HMU-PC fluorogenic substrate, 60 min. Potency, µM (doses to about 57.5 µM), actives largely listed as inhibitors. 0.006% of 340,000 active
Target sequence (P17405 47-631 limits assumed): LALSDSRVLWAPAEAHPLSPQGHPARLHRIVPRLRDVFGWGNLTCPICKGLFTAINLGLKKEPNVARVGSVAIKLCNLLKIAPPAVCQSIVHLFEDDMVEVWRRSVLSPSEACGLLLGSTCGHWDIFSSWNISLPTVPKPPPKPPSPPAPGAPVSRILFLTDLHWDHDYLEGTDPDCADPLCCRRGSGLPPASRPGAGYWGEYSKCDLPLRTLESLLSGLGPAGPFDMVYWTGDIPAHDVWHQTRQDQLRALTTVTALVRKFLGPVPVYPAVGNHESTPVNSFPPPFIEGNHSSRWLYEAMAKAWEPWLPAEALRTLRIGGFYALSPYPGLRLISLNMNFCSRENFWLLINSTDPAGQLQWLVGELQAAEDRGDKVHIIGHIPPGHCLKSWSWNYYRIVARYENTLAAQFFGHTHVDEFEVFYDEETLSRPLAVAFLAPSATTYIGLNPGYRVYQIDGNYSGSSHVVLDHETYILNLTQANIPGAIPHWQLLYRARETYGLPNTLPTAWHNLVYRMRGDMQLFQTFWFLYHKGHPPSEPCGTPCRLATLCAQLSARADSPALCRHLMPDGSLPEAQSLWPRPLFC
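Steps: dispense placental human ASM, pin compound, wait 10 min at room temperature, add HMU-PC0 substrate at 9 uM final, incubate 60 min at 37 °C, add stop solution raising pH to 10, read fluorescence.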
DT40 TDP1 no CPT – qHTS for Inhibitors of human tyrosyl-DNA phosphodiesterase 1 (TDP1): qHTS in cells in absence of CPT. Potency, µM (doses to about 46.2 µM), most hits filed as inhibitors. AID 686978, 2013. DT40 Tdp1-/- hTDP1 cells, no CPT, ATP luminescence, 48 h. 15% of 420,000 active; also: nearly all actives have a fitted effect of over 55% in size
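Stably hTDP1-transfected Tdp1-null chicken DT40 cells were treated with library compounds minus camptothecin and grown for at least 48 hr at 37 °C, after which cellular ATP was quantified by luminescence.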
HepG2 tox – kills HepG2 cells in TGF-b inhibitor counter-screen. HepG2 CAGA-GFP viability, ATP luminescence, 18 h. Potency, µM (doses to about 46.1 µM), usual class: cytotoxic. 0.76% of 410,000 active
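HepG2 CAGA-GFP cells (1000/well, DMEM with 1% FBS) received compound, then TGF-beta at 500 pg/mL final, and were incubated 18 hours at 37 degrees C. Viability was read by CellTiter-Glo luminescence. Media-only wells were set as complete cell-killing and DMSO as no toxicity.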
Hits are given with their value; – = inactive; ? = inconclusive; · = not tested or not shown; ! = a repeat was not active. Sampled rows, rich in hits. Any-hit rate of the full collection: about 19%. Unless noted, calls follow the shape of the dose curve; as a rule, active = well fitted curve in the direction sought with a large enough effect; inconclusive = small, poorly fitted or top-dose-only effect, or another doubt; inactive = no such curve, though single readings can be large; an effect the other way counts as inactive or inconclusive.

SMILES | TGFb inhibitor | IL-1B inflam inh | TDP1 cell CPT | S-ASM inh | DT40 TDP1 no CPT | HepG2 tox
CNCC(O)c1ccc(OC(=O)C(C)(C)C)c(OC(=O)C(C)(C)C)c1 (stereo unspecified) | – | ? | 9µM! | – | ? | –
COCCOC(=O)c1c(N)n(Cc2ccccc2)c2nc3ccccc3nc12 | – | – | ? | – | ? | –
CCOC(=O)c1c(C)[nH]c(C)c1S(=O)(=O)N1CCC(C(=O)N2CCN(c3cccc(Cl)c3)CC2)CC1 | ? | · | ? | · | ? | –
Cc1ccc(S(=O)(=O)N2CN3CCN(C3)C2)cc1 | – | – | 16µM | – | ? | –
CCn1c(O)c(C=NCc2cccs2)c(=O)n(CC)c1=S | – | – | – | – | – | –
C/C(N)=C(/C#N)C(=O)CSc1nc2cc(Cl)ccc2c(=O)n1-c1ccc(C)cc1 | – | – | – | – | ? | –
Cc1cccc(NC(=O)CSc2ccc(-c3ccco3)nn2)c1 | – | – | ? | – | 29µM | –
COCCCn1c(N)c(C(=O)NCCC(C)C)c2nc3ccccc3nc21 | ? | -53 | ? | – | ? | –
COC(=O)[C@H]1[C@@H](OC(=O)c2ccccc2)C[C@@H]2CC[C@H]1N2C | · | · | ? | · | – | ·
COc1ccc(CCNC(=O)c2c(N)n(CCN3CCOCC3)c3nc4ccccc4nc23)cc1OC | ? | ? | 15µM | – | 13µM | –
O=C(Nc1cccc(F)c1)N1CCC2(CC1)CCN(C(=O)Oc1ccccc1)CC2 | · | · | ? | · | 23µM | ·
CN(C)c1cc[n+](CC(O)C[n+]2ccc(N(C)C)cc2)cc1 | – | – | – | – | – | –
FC(F)=C(F)CCSc1ncn[nH]1 | – | – | – | – | – | –
COCCCNP1(=O)OCC(C)([N+](=O)[O-])CO1 (stereo unspecified) | – | – | – | – | – | –
COC(=O)C1C2c3ccccc3C(c3ccccc32)C1(C)C(=O)OC (stereo unspecified) | – | – | – | – | – | –
Cc1nc(Cl)sc1C(=O)Nc1ccc2ccccc2c1 | – | – | – | – | – | –
Cn1c(=O)c2c(nc(SCc3ccccc3)n2Cc2ccc(Cl)cc2)n(C)c1=O | – | ? | ? | – | ? | –
CCN(CC)C(=O)c1ccc(NC(=O)c2cccc(S(=O)(=O)N3CCN(C)CC3)c2)cc1 | – | – | – | – | – | –
CN(C)c1ccc(/C=C/C=C/c2sc3ccccc3[n+]2C)cc1 | 8.9µM | -90 | 0.92µM | – | 0.13µM | –
CC(C)c1ccc(-n2c(O)c(C=NCCN3CCNCC3)c(=O)[nH]c2=S)cc1 | – | – | – | – | – | –
CCOc1cc2[nH]c(=O)n(CCCC(=O)N3CCN(c4cccc(Cl)c4)CC3)c(=O)c2cc1OCC | – | · | 5.8µM | · | 3.3µM | –
COc1ccccc1N1C(=O)NC(=O)/C(=C/c2ccc([N+](=O)[O-])s2)C1=O | ? | -61.6 | 8.2µM | – | 14.6µM | –
Cc1cccc(C2=NN(c3ccc(Br)cc3)[C@@H](C(=O)N3CCOC3=O)[C@@H]2c2ccc([N+](=O)[O-])cc2)c1 | – | – | ? | – | ? | –
COc1ccc(-c2coc3c(C(=O)Nc4cc(OC)c(OC)c(OC)c4)cccc23)c(C)c1 | – | – | 4.11µM | · | 3.66µM | –
CN1CC[C@@]2(CCCN(C(=O)Oc3ccccc3)C2)C1 | · | · | – | · | – | ·
SMILES | TGFb inhibitor | IL-1B inflam inh | TDP1 cell CPT | S-ASM inh | DT40 TDP1 no CPT | HepG2 tox
CNS(=O)(=O)c1cc(NC(=O)c2cccc3cccnc23)ccc1C | – | ? | 23.1µM | – | 20.6µM | –
COc1cc([C@@H]2c3cc4c(cc3[C@H](O)[C@H]3COC(=O)[C@@H]23)OCO4)cc(OC)c1OC | – | · | 0.071µM | · | 0.025µM | –
COc1cc(C2c3cc4c(cc3C(O)C3COC(=O)C23)OCO4)cc(OC)c1O (stereo unspecified) | · | · | 0.26µM | · | 0.21µM | ·
CN1CCCC2(CCN(C(=O)c3csnn3)CC2)C1 | · | · | – | · | – | ·
CCc1cccc(NC(=O)c2ccc(NC(=O)N3CCSc4ncccc43)cc2)c1 | – | · | 21µM | · | 16µM | –
COc1cc([C@@H]2c3cc4c(cc3[C@@H](OC)[C@H]3COC(=O)[C@H]23)OCO4)cc(OC)c1O | ? | – | 1.2µM | – | 1.3µM | –
CN(C)c1ccc(/C=C/c2cc[n+](C)c3ccccc23)cc1 | 7.1µM | -102 | 0.41µM | – | 0.23µM | –
CCOc1cc(CNCCc2ccccc2F)ccc1OC | – | – | ? | – | ? | –
CCOc1ccc(NCc2cccn2-c2nnc(N3CCC(C(=O)NC(C)c4ccccc4)CC3)s2)cc1 (stereo unspecified) | · | · | 21µM | · | 8.2µM | –
O=C(O)C(Cc1cnc[nH]1)NS(=O)(=O)c1ccc(Br)cc1 (stereo unspecified) | – | – | – | – | – | –
OC[C@@H]1CCCN2CCCC[C@@H]12 | · | · | – | · | – | ·
COC(=O)C1=C(c2ccccc2OCc2ccccc2)C[C@@H]2CC[C@H]1N2C | – | – | ? | · | 23.1µM | –
COc1ccc(S(=O)(=O)NC(CC(=O)N2CCc3ccccc32)c2ccco2)cc1 (stereo unspecified) | ? | – | – | – | – | –
Oc1ccc(Cl)cc1Cc1cc(Cl)ccc1O | ? | – | 15µM | – | 15µM | –
CN1CCN(P(=O)(c2ccccc2)c2nc3ccccc3s2)CC1 (stereo unspecified) | – | – | – | – | – | –
Cc1ccc(NC(=O)C2CCCN2S(=O)(=O)c2ccc3c(c2)CCCC(=O)N3)cc1Cl (stereo unspecified) | ? | · | 16µM | · | ? | –
Cc1ccc(Cl)c2sc(NC(=O)c3ccc(S(=O)(=O)N4CCCC4)cc3)nc12 | – | · | ? | · | ? | –
CC(=O)OCC1=C(C(=O)O)N2C(=O)C(NC(=O)CCCC(N)C(=O)O)C2SC1 (stereo unspecified) | · | · | ? | · | – | ·
CN(C)c1ccc(NC(=O)CN2C(=O)CN=C(c3ccccc3)c3cc(Cl)ccc32)cc1 | – | -61.6 | ? | – | ? | –
O=C(Nc1cc(C(F)(F)F)cc(C(F)(F)F)c1)c1cccn(Cc2ccccc2Cl)c1=O | – | · | ? | · | ? | –
Cc1cc(O)c2c(c1)C(=O)C13C(=C2O)C(=O)[C@H]2[C@@H](O)[C@@H]1[C@H]1[C@H](O)[C@@H]3C(=O)C3=C(O)c4c(O)cc(C)cc4C(=O)C312 (stereo partly specified) | ? | – | 0.65µM | – | 1.2µM | –
Cc1ccccc1C1=NCC(=O)N(CC(=O)NCc2ccco2)c2sc3c(c21)CCCC3 | – | -70.6 | 16.4µM | – | 22.4µM | –
CNCCc1ccc(O)c(O)c1 | ? | – | 8.2µM | – | 5.2µM | –
COc1ccccc1OCCCn1cc(C=O)c2ccccc21 | ? | ? | ? | – | 21µM | –
CCCCN1C(=O)NC(=O)C2(Cc3cc(C)ccc3N(C)C2)C1=O (stereo unspecified) | – | – | ? | – | 13µM | –
O=C(O)[C@H]1NC[C@H]2C[C@H]21 | – | – | – | – | – | –
COc1ccc2c(c1O)-c1cc(O)cc3c1[C@@H](C2)N(C)CC3 | · | · | – | · | – | ·
O=P1(N(CCCl)CCCl)NCCCO1 (stereo unspecified) | – | – | – | – | – | –
